Measurements reported in the supplement of paper PMC9877034.
Where a name gives a salt, the structure may show the parent alone. In all, about 1,000 compounds were measured (“cFRET/donor change relative to DMSO, normalised to beta-lapachone positive control (supercomplex I-IV assembly)”: median about 0.18, lowest 2% from about -1 on). The list comes from a sample in which the lowest values are over-represented; it also holds similar structures and randomly drawn compounds.

tested on: C2C12 (NDUFB8-AcGFP / COX8A-DsRed-Monomer FRET reporter); experiment: cFRET/donor change relative to DMSO, normalised to beta-lapachone positive control (supercomplex I-IV assembly) (fraction of beta-lapachone effect); higher = more respiratory supercomplex assembly; conditions: 40 µM; 24 h
Protocol: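 Cells were treated with 40 uM compound for 24 h and imaged on an IN Cell Analyzer 6000. Corrected FRET was divided by donor signal (cFRET/donor) and measured in two replicate experiments. The score is (mean cFRET/donor of compound - mean DMSO) / (mean beta-lapachone 40 uM - mean DMSO). Compounds flagged for prominent cell death, abnormal morphology or decreased cell number were excluded.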

Row | Structure (SMILES) | cFRET/donor change
1 | CO[C@H]1O[C@@H]2O[C@@]3(C)CC[C@H]4[C@H](C)CC[C@@H]([C@H]1C)[C@@]24OO3 [Artemether] | 0.954
2 | Cc1[nH]c(=O)c(C#N)cc1-c1ccc2nccn2c1 [Olprinone hydrochloride] | 0.211
3 | CCCCCCCCCCCCCCCC(=O)OC[C@H](COP(=O)(O)OCCNC(=O)[C@H](C)NC(=O)CC[C@@H](NC(=O)[C@H](C)NC(=O)[C@@H](C)O[C@H]1[C@H](O)[C@@H](CO)OC(O)[C@@H]1NC(C)=O)C(N)=O)OC(=O)CCCCCCCCCCCCCCC (some centres not stated) [Mifamurtide] | -0.0931
4 | C=C1C(=O)O[C@H]2[C@H]1CC/C(C)=C/CC[C@@]1(C)O[C@@H]21 [Parthenolide] | 0.366
5 | O=C(NOC[C@H](O)CO)c1ccc(F)c(F)c1Nc1ccc(I)cc1F | 0.21
6 | CC(N)(Cc1ccc(O)cc1)C(=O)O (racemic) [DL-alpha-Methyl-p-tyrosine] | -0.224
7 | CC[C@H]1OC(=O)[C@H](C)[C@@H](O[C@H]2C[C@@](C)(OC)[C@@H](O)[C@H](C)O2)[C@H](C)[C@@H](O[C@@H]2O[C@H](C)C[C@H](NC)[C@H]2O)[C@](C)(O)C[C@@H](C)CN(C)[C@H](C)[C@@H](O)[C@]1(C)O | 0.325
8 | Cn1cnc([N+](=O)[O-])c1Sc1ncnc2[nH]cnc12 [Azathioprine] | 0.496
9 | O=C(O)CCc1ccc(NCc2cccc(Oc3ccccc3)c2)cc1 | -0.4
10 | CC(C)(C)c1cc(/C=C(\C#N)C(N)=S)cc(C(C)(C)C)c1O [Tyrphostin AG 879] | -2.01
11 | CCCOc1ccccc1-c1nc2[nH]nnc2c(=O)[nH]1 [Zaprinast] | 0.225
12 | O=C(Nc1cccnc1)N1CCC(Cc2cccc(Oc3ccc(C(F)(F)F)cn3)c2)CC1 [PF 3845 hydrate] | 0.494
13 | O=C(Nc1ccc2[nH]ncc2c1)C1CCC1 [Rhodblock 6] | 0.156
14 | CCCCC1(C2CCCC2)Cc2cc(OCC(=O)O)c(Cl)c(Cl)c2C1=O (stereo in doubt) [R(+)-Butylindazone] | 0.322
15 | CN1[C@@H]2CC[C@H]1C[C@@H](OC(=O)C(O)c1ccccc1)C2 (mixture of isomers) [DL-Homatropine hydrobromide] | 0.0655
16 | CNS(=O)(=O)CCc1ccc2[nH]cc(C3CCN(C)CC3)c2c1 [Naratriptan hydrochloride] | 0.347
17 | Nc1ncnc2c1ncn2[C@@H]1O[C@H](COP(=O)(O)OP(=O)(O)OP(=O)(O)OP(=O)(O)OC[C@@H]2O[C@H](n3cnc4c(N)ncnc43)C(O)[C@@H]2O)[C@H](O)C1O (stereo partly drawn) [P1,P4-Di(adenosine-5')tetraphosphate triammonium] | 0.0746
18 | CCCCc1ncc(/C=C(\Cc2cccs2)C(=O)O)n1Cc1ccc(C(=O)O)cc1 [Eprosartan mesylate] | -0.151
19 | COc1ccc(C2(O)OC(=O)C(c3ccc4c(c3)OCO4)=C2Cc2cc(OC)c(OC)c(OC)c2)cc1 (configuration not stated) | 0.173
20 | N[C@@H]1[C@H]2CN(c3nc4c(cc3F)c(=O)c(C(=O)O)cn4-c3ccc(F)cc3F)C[C@@H]12 [Trovafloxacin mesylate] | 0.3
21 | CC(=O)/C=C1/C(=O)N(C)c2ccccc21 [Supercinnamaldehyde] | 0.0218

Row | Structure (SMILES) | cFRET/donor change
22 | Cc1cccc(C)c1NC(=O)C(C)N (stereo not drawn) [Tocainide hydrochloride] | 0.415
23 | Cc1cc(C)c(/C=C2\C(=O)Nc3ccccc32)[nH]1 | -2.59
24 | O=c1ccc2c(OCCCCc3ccccc3)c3ccoc3cc2o1 [Psora-4] | 0.396
25 | Nc1nc2c(c(=O)[nH]1)C[C@@H](CCc1ccc(C(=O)N[C@@H](CCC(=O)O)C(=O)O)cc1)CN2 [Lometrexol hydrate] | -0.284
26 | N=C(N)NC(=O)c1nc(Cl)c(N)nc1N [Amiloride hydrochloride] | -0.0692
27 | NS(=O)(=O)c1cc2c(cc1Cl)N=CNS2(=O)=O [Chlorothiazide] | 0.223
28 | Cc1cc(Cl)ccc1OCCCC(=O)NO [Droxinostat] | 0.131
29 | COc1cc(OC)c(C=C2C(=O)Nc3ccccc32)c(OC)c1 | 0.382
30 | CC(=O)NC[C@H]1CN(c2ccc(N3CCOCC3)c(F)c2)C(=O)O1 [Linezolid] | 0.372
31 | COc1cc(Nc2c(C#N)cnc3cc(OCCCN4CCN(C)CC4)c(OC)cc23)c(Cl)cc1Cl [Bosutinib] | 0.241
32 | NCCCS(=O)(=O)O [3-Amino-1-propanesulfonic acid sodium] | -2.05
33 | Cc1c(-c2ccc(-c3ccccc3F)cc2)nc2ccc(F)cc2c1C(=O)O [Brequinar sodium salt hydrate] | 0.431
34 | COC1=C(OC)C(=O)c2ccccc2C1=O [2,3-Dimethoxy-1,4-naphthoquinone] | 0.433
35 | COc1ccc(Br)cc1S(=O)(=O)NC(=O)/C=C/c1ccccc1Cc1ccc2ccccc2c1 | 0.583
36 | CCc1ccc(/C=C2/SC(=S)NC2=O)cc1 | -1.41
37 | N=C(N)c1ccc(OCCCCCOc2ccc(C(=N)N)cc2)cc1 [Pentamidine isethionate] | 0.191
38 | O=C(Nc1cc(C(F)(F)F)cc(C(F)(F)F)c1)Nc1c(Br)cc(Br)cc1-c1nn[nH]n1 | 1.37
39 | NC1CONC1=O (racemic) [DL-Cycloserine] | 0.397
40 | C[C@@H](c1ncncc1F)[C@](O)(Cn1cncn1)c1ccc(F)cc1F [Voriconazole] | 0.181
41 | CC(C)NCC(O)c1ccc(O)c(O)c1 (single isomer, unassigned; (-)) [(-)-Isoproterenol hydrochloride] | 0.53
42 | O=C(O)c1cc(=O)c2ccccc2[nH]1 [Kynurenic acid] | -0.161

Row | Structure (SMILES) | cFRET/donor change
43 | CCOC(=O)[C@H](CCc1ccccc1)N[C@@H](C)C(=O)N1[C@H](C(=O)O)C[C@H]2CCCC[C@@H]21 [Trandolapril] | -0.23
44 | C=C1C[C@@]23CC[C@H]4[C@@](C)(CCC[C@@]4(C)C(=O)O[C@@H]4O[C@H](CO)[C@@H](O)[C@H](O)[C@H]4O)[C@@H]2CC[C@]1(O[C@@H]1O[C@H](CO)[C@@H](O)[C@H](O)[C@H]1O[C@@H]1O[C@H](CO)[C@@H](O)[C@H](O)[C@H]1O)C3 [Stevioside] | 0.0782
45 | N#CC(C#N)=C(N)/C(C#N)=C/c1ccc(O)cc1 [Tyrphostin AG 112] | 0.38
46 | CN(C)C[C@H](O)Cn1c2ccc(Br)cc2c2cc(Br)ccc21 (racemic) [Wiskostatin] | 0.951
47 | O=C(Nc1ccccc1C(=O)NC1CCCCNC1=O)c1cc2ccccc2s1 (configuration not stated) | 0.384
48 | N=C(N)NCCCCN [Agmatine sulfate] | 0.125
49 | CC(C(O)c1ccc(O)cc1)N1CCC(Cc2ccccc2)CC1 (stereo not drawn) [Ifenprodil tartrate] | 0.529
50 | CCNC(=O)[C@H]1O[C@@H](n2cnc3c(N)nc(NCCc4ccc(CCC(=O)O)cc4)nc32)[C@H](O)[C@@H]1O | -0.069
51 | CC1CCN=C(N)S1 (racemic) [(±)-AMT hydrochloride] | 0.00413
52 | O=c1cc(-c2ccccc2)oc2c(O)c(O)ccc12 [7,8-Dihydroxyflavone hydrate] | -0.0745
53 | Cn1c(=O)c2nc[nH]c2n(C)c1=O [Theophylline] | 0.334
54 | Cn1c(=O)c2[nH]c(-c3ccccc3)nc2n(C)c1=O [1,3-Dimethyl-8-phenylxanthine] | -1.5
55 | CCCC(CCC)C(=O)O[C@H]1C[C@H]2CC[C@@H](C1)[N+]2(C)C [Anisotropine methyl bromide] | 0.0542
56 | Nc1cc2c(ncn2CCOCP(=O)(O)O)c(=O)[nH]1 [PMEG hydrate] | 0.0365
57 | Nc1nc2ccc(Cl)cc2n2c(-c3ccccc3)nnc12 | -1.23
58 | NCCC[C@](N)(C(=O)O)C(F)F (racemic) [DL-alpha-Difluoromethylornithine hydrochloride] | 0.232
59 | OC[C@H]1O[C@H]([S-])[C@H](O)[C@@H](O)[C@@H]1O.[Au+] [Aurothioglucose] | -0.0527
60 | CCCCN(CC)c1nc(C)nc2c1c(C)cn2-c1c(C)cc(C)cc1C | 0.353
61 | O=c1[nH]c(=O)n(C2CCCO2)cc1F (configuration not stated) [Tegafur] | 0.268
62 | O=c1cc(-c2ccccc2)[nH]c2nc(Cl)ccc12 [7-Chloro-4-hydroxy-2-phenyl-1,8-naphthyridine] | -1.98
